Assay outcomes (PubChem)
IL1B secr inh: inhibitors of inflammasome signaling (IL-1 beta secretion). THP-1 LPS/ATP IL-1B secretion, AlphaLISA, 16 h; active compounds read low. activity change, % at 57.5 µM. AID 743279. 360,000 tested, 4.7% active; in the data active means activity change below about -50%; inconclusive means mostly about -30% to -49%; further: on the % scale 0 is the no-effect control and ±100 the full control effect
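Secreted IL-1B measured by AlphaLISA bead assay after 16 h compound exposure of THP-1 cells; compounds (final up to 57.5 uM) added 1 h before LPS (250 ng/mL) and ATP (1.25 mM) stimulation; lower signal means less secretion.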
ATXN viability: cell viability loss in ATXN counter-screen; S2 cells (HEK-293 line with an ATXN2-luciferase reporter) viability, CellTiter-Fluor protease fluorescence, 24 h; AID 651635; Potency, µM (highest dose often 56.7 µM), actives largely listed as cytotoxic; 400,000 tested, 0.49% active; further: potency means the concentration at half of the fitted maximal effect; nearly all actives have a fitted effect of over 40% in size
PINK1 modulator: changes PINK1 expression. PINK1 immunofluorescence, high-content cytometry, 24 h. Potency, µM (doses to about 76.6 µM), for the others: at the highest dose activation (PINK1 increase), hits mostly activators. 410,000 tested, 0.2% active. AID 624263; active means well fitted activation curve with a large enough effect; inconclusive means small, poorly fitted or top-dose-only effect; cell line not stated here; further: potency means the concentration at half of the fitted maximal effect; % of control where 0% means no effect; nearly all actives have a fitted effect of over 65% in size
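Stable cell line, 250 cells/well, 12 h attachment; compounds pinned at 5 concentrations, 24 h; CCCP control. Fixed with nuclear dye, primary antibodies 12 h at 10 degrees C, secondary plus cell stain; laser-scanning cytometer read.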
SW480 rerep: induces DNA re-replication in SW480 colon adenocarcinoma cells. SW480 DNA re-replication, Hoechst DNA content imaging, 48 h. Potency, µM (titrated, usually from 46.1 µM), inactives show top-dose re-replication activation, hits mostly activators. 340,000 tested, 1.8% active; further: potency means the concentration at half of the fitted maximal effect; % of control where 0% means no effect; nearly all actives have a fitted effect of over 55% in size
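SW480 cells exposed to compounds for 48 hr at 37 C, 5% CO2, then Hoechst-stained 40 min. Nuclear DNA content imaged by fluorescence scanning (405 nm excitation, 500-530 nm emission); re-replication scored as increased high-intensity nuclei.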
ATXN2 expr inh: ATXN2 expression inhibition. HEK-293 ATXN2-luciferase reporter, luminescence, 24 h. Potency, µM (series often up to 57 µM), without a hit: top-dose activity change, negative = inhibition, actives largely listed as inhibitors. 360,000 tested, 0.72% active; further: potency means the concentration at half of the fitted maximal effect; on the % scale 0 is the no-effect control and ±100 the full control effect; nearly all actives have a fitted effect of over 55% in size
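qHTS (up to 57 uM final) was run with 24 h compound exposure of reporter cells at 37 °C. Each well was multiplexed: SteadyGlo luminescence measured ATXN2-luciferase expression after a fluorogenic Gly-Phe-AFC viability readout (25 uM final).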
MCF10A rerep: DNA re-replication induction in MCF 10a cells. MCF 10A DNA re-replication, Hoechst nuclear intensity, 48 h. Potency, µM (doses to about 46.1 µM), for the others: at the highest dose activity, positive = re-replication, actives largely listed as activators. 350,000 tested, 2.9% active. AID 624296; further: potency means the concentration at half of the fitted maximal effect; % of control where 0% means no effect; nearly all actives have a fitted effect of over 50% in size
Numbers without * were called inactive; i = inactive; ? = inconclusive; . = no result shown; [ ] = remark or other dose. Hits are enriched below; roughly 7.1% of the tested compounds scored in any of these assays. Unless noted, the call rests on the fitted dose curve; in most records, active means well fitted curve in the direction sought with a large enough effect; inconclusive means small, poorly fitted or top-dose-only effect, or another doubt; inactive means no such curve, though single readings can be large; an effect the other way counts as inactive or inconclusive.

SMILES	IL1B secr inh	ATXN viability	PINK1 modulator	SW480 rerep	ATXN2 expr inh	MCF10A rerep
CCN1CCCC1CNC(=O)c1cnn(-c2ncc3c(n2)-c2ccc(OC)cc2CC3)c1C1CC1 (configuration not stated)	.	i	0%	.	.	.
CCNc1nc(-c2sc(NC(=O)C(C)(C)C)nc2C)c(-n2cc(-c3ccccc3)nn2)s1	-77*	.	0%	.	14µM*	.
COc1cc(=O)n2c(c1C(=O)NCc1ccco1)CCN(Cc1cccc(Cl)c1)CC2	.	i	2%	.	.	.
O=C1C(=Cc2ccco2)CCC1=Cc1ccco1	-51*	i	0%	?	2%	?
CC1(C)CC(=O)C2=C(C1)OC(N)=C(C#N)C2c1cn(-c2ccccc2)nc1-c1ccccc1 (configuration not stated)	-54*	i	5%	5%	26%	?
Cc1ccc(-c2cc3nn(-c4ccccc4)c(N)c3c(=O)o2)cc1	-56*	i	13%[38.3 µM]	?	22%	16%
CCn1cc(C(=O)NCCCN2CCCC(C)C2)c(=O)c2cc(S(=O)(=O)N3CCc4ccccc4C3)ccc21 (configuration not stated)	-104*	i	-2%	10%	?	3%
N#CC1CCN(C(=O)c2ccc3c(Cl)c4c(nc3c2)CCCC4)CC1	-66*	i	4%	-11%	.	-2%
CC(=O)c1ccccc1OCc1ccc(S(=O)(=O)Cc2ccccc2)cc1	-60*	?	2%	-61%	-31%	3%
CC(CCc1ccccc1)NC(=O)C1CCN(S(=O)(=O)c2ccc(F)cc2)CC1 (configuration not stated)	-63*	i	-1%	-12%	10%	7%
COc1ccc(-n2nc3cc(C)c(NC(=S)NC(=O)c4ccccc4C)cc3n2)cc1	-4	i	?	11%	25%	3.7µM*
COc1ccccc1[C@]1(C)ON(c2ccccc2C(F)(F)F)C1=O	-100*	?	-1%	9%	?	14%
CCOC(=O)CSc1nc2cc3c(cc2c(=O)n1CCCC(=O)NCCc1ccc(OC)c(OC)c1)OCO3	.	.	0%	.	.	.
Cc1cc(N2CCN(C)CC2)nc2ccc(NC(=S)NCc3cccs3)cc12	-77*	?	1%	?	-4%	9.2µM*
CCC(=O)NNC(=S)NC(=O)c1ccc(C)cc1	-61*	i	-1%	9%	?	4%
CC(=O)c1ccc(NC(=O)C(Cc2ccccc2)NS(=O)(=O)c2ccc3c(c2)CCC(=O)N3)cc1 (configuration not stated)	.	i	1%	.	-6%	.
OCCCCNCc1cc(Br)ccc1OCc1ccccc1	?	i	-2%	90%	.	4%
N=c1n(Cc2ccccc2)c2ccccc2n1CC(O)COc1ccc(Cl)cc1Cl (configuration not stated)	-103*	.	-2%	?	-16%[11.3 µM]	?
COCCNc1c(-c2ccc(O)cc2)nc2ccc(Cl)cn12	-13	i	2%	-3%	11%	4%
CCc1cccc(NC(=O)c2nc(-c3ccncc3)no2)c1	.	.	-2%	.	.	.
CCOC(=O)C1(C(N)=O)OC1(c1ccc(Cl)cc1)c1ccccc1Cl (configuration not stated)	8	i	-1%	0%	0%	1%
COc1cc2c(NC3CCN(C)CC3)nc(N3CCCN(C)CC3)nc2cc1OCCCCCN(C)C	.	.	-1%	.	.	.
COc1cc(OC)cc(Oc2ccc(S(=O)(=O)N3CCCCC3)cc2[N+](=O)[O-])c1	-99*	i	6%	-87%	2%	19%
CCCCN(C=O)c1c(CC)nc2c(OCc3ccc(C(F)(F)F)cc3)cccn12	-65*	?	1%	.	?	.
CC(C)(C)C(=O)Nc1cc2nn(-c3ccccc3)nc2cc1Cl	49	i	0%	7.3µM*	?	?
SMILES	IL1B secr inh	ATXN viability	PINK1 modulator	SW480 rerep	ATXN2 expr inh	MCF10A rerep
COc1ccc(-c2cc(C(=O)N3CCCCCC3)no2)cc1	-19	i	4%	-1%	0%	-18%
CCCCC(=O)OCC(=O)[C@]1(O)Cc2c(O)c3c(c(O)c2[C@H](OC2CC(NC(=O)C(F)(F)F)C(O)C(C)O2)C1)C(=O)c1c(OC)cccc1C3=O (some centres not stated)	.	.	.	-15%	.	-5%
Cc1ccc2[nH]c(C)c(/C=C/c3cc[n+](C)cc3)c2c1	?	?	14µM*	?	?	47%
Cc1ccc(NC(=O)CCc2c(C)nc3c(-c4ccc(F)cc4)c(C)nn3c2C)cc1F	.	i	1%	.	2%	.
CCc1ccc(NC(=O)C(=O)NCCc2sc(-c3ccc(C)cc3)nc2C)cc1	.	i	-1%	.	3%	.
CCc1ccccc1NC(=O)CN(Cc1ccccc1)S(=O)(=O)c1ccc2nc(C)sc2c1	.	i	-1%	.	1%	.
COc1ccc(C2=NOC(C(=O)NCc3ccccn3)C2)cc1 (configuration not stated)	19	?	4%	9%	13%	23%
Cc1ccc(CNC(=O)COc2ccc(C(=O)c3ccc(F)cc3)cc2)cc1	?	?	1%	?	-26%	16µM*
Cc1ccc(S(=O)(=O)NNC(=O)c2c(O)c3ccccc3[nH]c2=O)cc1	7	i	12%	?	-7%	5.8µM*
Nc1c(Cl)cc(N=Nc2ccccc2)cc1Cl	-6	?	2%	21%	19%	23µM*
O=C(Nc1nc(-c2cc(Cl)sc2Cl)cs1)c1ccccc1	-13	i	?	-1%	1%	21µM*
COc1ccc(C2(O)CCN(Cc3nnnn3Cc3ccc(C)cc3)CC2)cc1	-7	i	.	?	1%	21µM*
Cc1cc(C(=O)NCC2COc3ccccc3O2)c2ccccc2n1 (configuration not stated)	-70*	i	1%	-2%	-4%	-6%
CC(C)(C)S(=O)N1Cc2cc(C(=O)N3CCOCC3)nc(-c3cccc(Br)c3)c2[C@@H]1CCO (some centres not stated)	-6	i	1%	.	-8%	.
CC(=O)Nc1ccccc1-c1nc(CNC(=O)c2cccc(-n3cccn3)c2)c(C)o1	.	i	0%	.	.	.
O=C(/C=C\c1ccccc1[N+](=O)[O-])Nc1ccccc1	7	i	5%	-33%	1%	?
CC(=O)Nc1ccc(CN2CCN(C3CCCC3)C(CCO)C2)cc1 (configuration not stated)	-20	i	-1%	4%	-7%	2.6µM*
